Assay results: ChEMBL document CHEMBL2218924, “A broad activity screen in support of a chemogenomic map for kinase signalling research and drug discovery” (Biochem J, 2013)

Key:
[1] = molecular target: T1, cGMP-dependent protein kinase 1 (Homo sapiens) (UniProt Q13976); conditions: at 1 µM
T1 sequence (whole entry): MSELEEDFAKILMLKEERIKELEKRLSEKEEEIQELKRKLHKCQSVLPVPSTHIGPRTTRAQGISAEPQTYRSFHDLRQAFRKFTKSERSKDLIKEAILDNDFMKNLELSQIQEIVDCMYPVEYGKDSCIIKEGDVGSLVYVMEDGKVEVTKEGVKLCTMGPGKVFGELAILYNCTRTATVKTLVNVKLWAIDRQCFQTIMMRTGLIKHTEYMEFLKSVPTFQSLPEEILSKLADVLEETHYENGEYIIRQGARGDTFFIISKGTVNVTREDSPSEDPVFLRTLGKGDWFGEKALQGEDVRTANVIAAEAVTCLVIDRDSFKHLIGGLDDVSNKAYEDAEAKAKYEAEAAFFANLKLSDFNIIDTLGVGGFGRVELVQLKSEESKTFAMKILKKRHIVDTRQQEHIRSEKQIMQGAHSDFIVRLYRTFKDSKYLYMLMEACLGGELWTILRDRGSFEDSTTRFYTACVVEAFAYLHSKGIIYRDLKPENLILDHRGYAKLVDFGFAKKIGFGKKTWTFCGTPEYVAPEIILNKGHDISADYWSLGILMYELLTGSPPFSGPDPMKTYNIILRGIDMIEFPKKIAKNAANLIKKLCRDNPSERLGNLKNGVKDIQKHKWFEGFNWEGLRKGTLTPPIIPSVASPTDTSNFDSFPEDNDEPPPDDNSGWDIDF

[2] = molecular target: T1, cGMP-dependent protein kinase 1 (Homo sapiens); conditions: at 10 µM
[3] = molecular target: T1, cGMP-dependent protein kinase 1 (Homo sapiens); conditions: at 1 µM; remark: listed apart in the source
[4] = molecular target: T1, cGMP-dependent protein kinase 1 (Homo sapiens); conditions: at 10 µM; remark: listed apart in the source
[5] = molecular target: T2, MAP kinase-activated protein kinase 5 (Homo sapiens) (UniProt Q8IW41); conditions: at 1 µM
T2 sequence (whole entry): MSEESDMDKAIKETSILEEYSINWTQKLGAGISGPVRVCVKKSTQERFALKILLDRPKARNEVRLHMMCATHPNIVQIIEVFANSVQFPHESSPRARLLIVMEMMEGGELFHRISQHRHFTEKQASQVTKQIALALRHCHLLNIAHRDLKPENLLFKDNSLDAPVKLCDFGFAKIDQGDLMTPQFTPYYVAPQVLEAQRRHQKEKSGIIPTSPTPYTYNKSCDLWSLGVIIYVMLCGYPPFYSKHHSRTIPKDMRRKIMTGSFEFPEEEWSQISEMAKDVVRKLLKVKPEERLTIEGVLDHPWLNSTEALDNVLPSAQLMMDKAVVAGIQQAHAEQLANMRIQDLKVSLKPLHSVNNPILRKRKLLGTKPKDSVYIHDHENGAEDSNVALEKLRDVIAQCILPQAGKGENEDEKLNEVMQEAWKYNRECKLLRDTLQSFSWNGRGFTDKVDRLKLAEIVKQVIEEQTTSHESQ

[6] = molecular target: T2, MAP kinase-activated protein kinase 5 (Homo sapiens); conditions: at 10 µM
[7] = molecular target: Serine/threonine-protein kinase N2 (Homo sapiens) (UniProt Q16513); conditions: at 1 µM
[8] = molecular target: Serine/threonine-protein kinase N2 (Homo sapiens) (UniProt Q16513); conditions: at 10 µM
[9] = molecular target: Tyrosine-protein kinase FRK (Homo sapiens) (UniProt P42685); conditions: at 1 µM
[10] = molecular target: Tyrosine-protein kinase FRK (Homo sapiens) (UniProt P42685); conditions: at 10 µM
[11] = molecular target: T3, Phosphorylase b kinase gamma catalytic chain, liver/testis isoform (Homo sapiens) (UniProt P15735); conditions: at 1 µM
T3 sequence (whole entry): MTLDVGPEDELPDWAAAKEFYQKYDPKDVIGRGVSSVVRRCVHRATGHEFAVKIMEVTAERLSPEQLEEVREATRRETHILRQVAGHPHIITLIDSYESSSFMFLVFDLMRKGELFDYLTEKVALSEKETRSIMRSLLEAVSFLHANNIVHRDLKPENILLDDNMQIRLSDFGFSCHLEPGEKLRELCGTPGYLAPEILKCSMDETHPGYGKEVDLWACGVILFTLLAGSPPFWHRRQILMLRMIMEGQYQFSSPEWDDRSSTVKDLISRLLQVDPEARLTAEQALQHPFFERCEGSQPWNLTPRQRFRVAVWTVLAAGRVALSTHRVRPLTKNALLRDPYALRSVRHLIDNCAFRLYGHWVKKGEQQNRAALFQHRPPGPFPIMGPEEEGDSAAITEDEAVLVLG

[12] = molecular target: T3, Phosphorylase b kinase gamma catalytic chain, liver/testis isoform (Homo sapiens); conditions: at 10 µM
[13] = molecular target: Serine/threonine-protein kinase pim-1 (Homo sapiens) (UniProt P11309); conditions: at 1 µM
[14] = molecular target: Serine/threonine-protein kinase pim-1 (Homo sapiens) (UniProt P11309); conditions: at 10 µM
[15] = molecular target: Serine/threonine-protein kinase pim-2 (Homo sapiens) (UniProt Q9P1W9); conditions: at 1 µM
[16] = molecular target: Serine/threonine-protein kinase pim-2 (Homo sapiens) (UniProt Q9P1W9); conditions: at 10 µM
[17] = molecular target: Serine/threonine-protein kinase pim-3 (Homo sapiens) (UniProt Q86V86); conditions: at 1 µM
[18] = molecular target: Serine/threonine-protein kinase pim-3 (Homo sapiens) (UniProt Q86V86); conditions: at 10 µM
[19] = molecular target: Serine/threonine-protein kinase PLK1 (Homo sapiens) (UniProt P53350); conditions: at 1 µM
[20] = molecular target: Serine/threonine-protein kinase PLK1 (Homo sapiens) (UniProt P53350); conditions: at 10 µM

Sequence of Serine/threonine-protein kinase PLK1 (Homo sapiens) (P53350 whole entry): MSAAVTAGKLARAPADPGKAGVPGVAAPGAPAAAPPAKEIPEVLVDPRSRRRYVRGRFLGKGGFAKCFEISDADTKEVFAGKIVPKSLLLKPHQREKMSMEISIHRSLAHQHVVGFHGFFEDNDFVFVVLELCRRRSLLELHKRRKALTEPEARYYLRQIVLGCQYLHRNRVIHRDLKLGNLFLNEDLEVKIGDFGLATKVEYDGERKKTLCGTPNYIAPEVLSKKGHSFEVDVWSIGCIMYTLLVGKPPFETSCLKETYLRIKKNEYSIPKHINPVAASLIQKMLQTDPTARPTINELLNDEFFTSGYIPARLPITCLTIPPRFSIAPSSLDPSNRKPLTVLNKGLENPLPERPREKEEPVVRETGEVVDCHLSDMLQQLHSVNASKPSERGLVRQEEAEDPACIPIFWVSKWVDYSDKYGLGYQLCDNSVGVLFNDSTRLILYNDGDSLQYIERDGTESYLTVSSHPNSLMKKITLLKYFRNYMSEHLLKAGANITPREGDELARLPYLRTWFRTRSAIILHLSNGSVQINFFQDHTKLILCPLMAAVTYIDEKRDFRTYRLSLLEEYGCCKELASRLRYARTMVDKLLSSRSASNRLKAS
Sequence of Serine/threonine-protein kinase pim-1 (Homo sapiens) (P11309 whole entry, looked up): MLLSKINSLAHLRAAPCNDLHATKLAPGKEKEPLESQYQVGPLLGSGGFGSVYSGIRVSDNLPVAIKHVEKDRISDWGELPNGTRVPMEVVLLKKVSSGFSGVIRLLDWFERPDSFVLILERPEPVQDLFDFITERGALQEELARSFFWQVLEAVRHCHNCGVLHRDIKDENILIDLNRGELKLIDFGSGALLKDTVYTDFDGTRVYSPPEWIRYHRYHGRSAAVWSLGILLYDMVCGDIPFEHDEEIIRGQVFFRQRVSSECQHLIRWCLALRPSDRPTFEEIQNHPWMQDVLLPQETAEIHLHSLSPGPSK
Sequence of Serine/threonine-protein kinase pim-2 (Homo sapiens) (Q9P1W9 whole entry, looked up): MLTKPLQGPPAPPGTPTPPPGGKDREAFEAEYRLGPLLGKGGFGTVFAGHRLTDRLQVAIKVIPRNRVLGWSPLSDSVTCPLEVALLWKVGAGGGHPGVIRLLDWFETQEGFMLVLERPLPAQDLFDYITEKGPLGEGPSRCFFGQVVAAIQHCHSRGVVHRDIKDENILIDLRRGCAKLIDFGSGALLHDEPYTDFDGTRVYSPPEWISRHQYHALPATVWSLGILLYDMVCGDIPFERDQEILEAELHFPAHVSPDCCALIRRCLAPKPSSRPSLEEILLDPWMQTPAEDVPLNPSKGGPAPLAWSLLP
Sequence of Tyrosine-protein kinase FRK (Homo sapiens) (P42685 whole entry, canonical isoform): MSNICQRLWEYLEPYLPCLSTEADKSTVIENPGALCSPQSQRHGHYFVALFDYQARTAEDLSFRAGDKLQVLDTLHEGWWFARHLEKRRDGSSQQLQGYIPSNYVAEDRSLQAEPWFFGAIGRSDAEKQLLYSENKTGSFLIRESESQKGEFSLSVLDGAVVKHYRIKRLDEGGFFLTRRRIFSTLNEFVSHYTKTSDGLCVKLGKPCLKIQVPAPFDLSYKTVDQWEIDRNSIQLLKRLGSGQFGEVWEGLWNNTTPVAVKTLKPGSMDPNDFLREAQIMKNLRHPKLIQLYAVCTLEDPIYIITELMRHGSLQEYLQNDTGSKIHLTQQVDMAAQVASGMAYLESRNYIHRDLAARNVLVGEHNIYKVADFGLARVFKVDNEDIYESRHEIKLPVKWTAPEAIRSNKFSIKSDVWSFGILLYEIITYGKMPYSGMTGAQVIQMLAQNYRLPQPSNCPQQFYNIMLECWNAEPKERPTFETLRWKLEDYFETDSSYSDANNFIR
Sequence of Serine/threonine-protein kinase N2 (Homo sapiens) (Q16513 whole entry, looked up): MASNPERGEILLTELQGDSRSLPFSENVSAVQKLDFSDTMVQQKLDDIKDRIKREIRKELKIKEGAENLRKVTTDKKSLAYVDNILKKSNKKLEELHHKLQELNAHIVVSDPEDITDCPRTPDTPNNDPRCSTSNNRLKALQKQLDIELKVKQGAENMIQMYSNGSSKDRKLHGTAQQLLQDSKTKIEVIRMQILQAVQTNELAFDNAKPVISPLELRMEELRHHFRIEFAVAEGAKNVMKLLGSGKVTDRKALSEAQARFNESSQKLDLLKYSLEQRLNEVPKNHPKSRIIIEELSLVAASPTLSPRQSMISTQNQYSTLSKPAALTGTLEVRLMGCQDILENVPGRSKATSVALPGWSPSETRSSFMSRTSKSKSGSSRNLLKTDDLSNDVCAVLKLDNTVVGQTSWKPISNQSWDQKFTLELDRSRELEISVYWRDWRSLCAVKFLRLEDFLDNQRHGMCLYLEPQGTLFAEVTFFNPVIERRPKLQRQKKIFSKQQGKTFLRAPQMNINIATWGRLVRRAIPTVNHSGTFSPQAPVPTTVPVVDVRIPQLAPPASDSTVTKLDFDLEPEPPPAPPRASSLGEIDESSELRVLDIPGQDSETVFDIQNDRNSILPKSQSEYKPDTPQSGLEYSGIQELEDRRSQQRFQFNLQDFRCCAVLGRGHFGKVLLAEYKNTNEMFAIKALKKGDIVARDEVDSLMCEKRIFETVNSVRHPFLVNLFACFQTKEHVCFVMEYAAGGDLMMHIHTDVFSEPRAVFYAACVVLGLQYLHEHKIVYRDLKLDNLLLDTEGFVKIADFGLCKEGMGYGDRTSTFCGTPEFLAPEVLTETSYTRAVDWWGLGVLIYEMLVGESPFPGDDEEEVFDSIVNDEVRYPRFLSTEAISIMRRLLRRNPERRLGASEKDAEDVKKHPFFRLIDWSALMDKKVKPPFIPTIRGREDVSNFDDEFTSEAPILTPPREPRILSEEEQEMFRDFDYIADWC

Structure (SMILES)	residual activity [1] [%]	residual activity [2] [%]	residual activity [3] [%]	residual activity [4] [%]	residual activity [5] [%]	residual activity [6] [%]	residual activity [7] [%]	residual activity [8] [%]	residual activity [9] [%]	residual activity [10] [%]	residual activity [11] [%]	residual activity [12] [%]	residual activity [13] [%]	residual activity [14] [%]	residual activity [15] [%]	residual activity [16] [%]	residual activity [17] [%]	residual activity [18] [%]	residual activity [19] [%]	residual activity [20] [%]
O=c1c2ccccc2[nH]c(=S)n1CCN1CCC(=C(c2ccc(F)cc2)c2ccc(F)cc2)CC1	107	103	86	87	94	74	114	109	101	89	103	105	89	105	75	133	98	99	104	68
CC[n+]1c(/C=C/N(C)c2ccccc2)n(-c2ccccc2)c2ccc(-c3nc4ccccc4s3)cc21	105	80	87	60	104	133	94	77	108	123	93	63	94	85	101	136	105	107	123	90
CC#CC(=O)Nc1cc2c(Nc3ccc(F)c(Cl)c3)ncnc2cn1	103	102	86	92	84	77	94	98	97	92	92	105	88	101	82	109	91	91	98	81
Cn1nc2c3c(cccc31)C(=O)c1ccccc1-2	86	95	100	6	76	44	95	77	87	64	102	84	71	45	91	44	80	66	81	77
CCOc1cc2ncnc(Nc3cccc(Br)c3)c2cc1OCC	108	91	95	66	79	82	93	79	40	5	92	108	65	57	92	79	96	94	80	81
Cc1ccc(NC2=CC(=O)c3sc(C)nc3C2=O)cc1	91	95	105	88	110	114	93	89	87	90	114	92	94	85	99	111	91	92	87	89
O=C1NC(=O)/C(=C\c2ccc3nccnc3c2)S1	125	97	80	62	96	93	103	94	110	93	90	50	42	10	75	22	61	14	80	64
Oc1c2ccccc2c2c3c(cccc13)N=N2	79	79	90	60	59	14	74	32	91	58	77	15	68	18	58	21	75	59	69	64
COc1cc2ncnc(N3CCN(C(=O)Nc4ccc(Oc5ccccc5)cc4)CC3)c2cc1OC	99	110	68	72	78	79	88	112	96	127	103	122	111	122	92	149	91	93	63	61
Cn1cnc2cc3c(Nc4cccc(Br)c4)ncnc3cc21	115	87	93	88	78	78	101	97	72	28	95	98	75	63	84	97	92	88	105	82
COc1cc2ncnc(Nc3ccc(Oc4ccccc4)cc3)c2cc1OC	119	143	76	110	120	118	91	120	39	7	95	123	81	132	135	142	95	93	74	72
O=c1cc(-c2cccc3c2Sc2ccccc2S3)oc(N2CCOCC2)c1	102	105	81	80	99	40	112	97	94	92	96	100	93	30	68	29	102	85	95	99
Oc1ccc(Nc2nc(-c3ccc(Cl)cc3)cs2)cc1	100	99	113	111	115	69	110	107	104	118	129	130	77	52	126	82	93	97	97	90
